# APE1 inh = blocks human APE1 abasic DNA cleavage; P27695; recombinant APE1, TAMRA/BHQ-2 abasic DNA cleavage fluorescence; Potency, µM (top dose mostly 65.8 µM), inactives show at the highest dose activity change, negative = inhibition, hits mostly inhibitors; 350,000 tested, 0.35% active;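 note: plate controls were vehicle for no effect and reference inhibitor for full effect; nearly all actives have a fitted effect of over 55% in size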
# Target sequence (P27695 whole entry, looked up): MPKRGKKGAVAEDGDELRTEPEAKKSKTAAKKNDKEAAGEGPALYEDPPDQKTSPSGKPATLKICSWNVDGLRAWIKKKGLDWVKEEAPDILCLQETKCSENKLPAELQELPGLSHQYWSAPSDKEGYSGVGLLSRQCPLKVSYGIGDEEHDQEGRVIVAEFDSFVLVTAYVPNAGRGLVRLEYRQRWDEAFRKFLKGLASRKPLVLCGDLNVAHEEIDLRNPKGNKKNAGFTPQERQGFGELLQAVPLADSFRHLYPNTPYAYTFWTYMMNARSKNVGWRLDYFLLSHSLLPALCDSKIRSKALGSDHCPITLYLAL
#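 Compound pre-exposure to 0.75 nM APE1, 15 min at ambient temperature. Reaction initiated with 50 nM TAMRA/BHQ-2 THF substrate, read immediately in kinetic mode, 525 nm excitation, 598 nm emission.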
# POLI inh = blocks human DNA polymerase iota activity; Pol iota fluorescent replication assay, 10 min; Potency, µM (highest dose often 115 µM), for the others: at the highest dose activity, negative = inhibition, usual class: inhibitors; 390,000 tested, 1% active
#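 Fluorescent replication assay read twice, at 0 min and 10 min after adding 50 nM (final) substrate. Enzyme (10 nM) and compounds were first incubated 15 min at room temperature; enzyme-free buffer wells were negative controls.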
# POLK inh = blocks human DNA polymerase kappa activity; purified Pol kappa, fluorescent DNA synthesis assay, 10 min; Potency, µM (doses to about 107 µM), for inactives: at the highest dose activity, negative = inhibition, most hits filed as inhibitors; Q9UBT6; 400,000 tested, 0.53% active; AID 588579; note: % is set by controls: 0 for no effect and ±100 for the full control effect
#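 10 nM Pol kappa was preincubated with compounds for 15 min at room temperature. Reaction started with 50 nM (final) substrate. Fluorescence read kinetically at 0 and 10 min.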
# GLS inhibitor = blocks human kidney-isoform glutaminase activity; 410,000 tested, 0.21% active; Potency, µM (titrated, usually from 45.5 µM), for inactives: top-dose activity change, negative = inhibition, most hits filed as inhibitors; GLS enzymatic activity, qHTS titration; O94925; AID 624170; note: % is set by controls: 0 for no effect and ±100 for the full control effect
#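 Compounds were pin-transferred onto hKGA, after which L-glutamine (1 mM solution) and a detection mix of glutamate oxidase, HRP and Amplex Red were added. Initial and 30 min RT fluorescence reads were collected.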
# POLB inh = blocks human DNA polymerase beta activity. AID 485314. 340,000 tested, 1.3% active. P06746. Pol beta primer extension/strand displacement, fluorescence kinetic. Potency, µM (series often up to 114 µM), without a hit: top-dose activity change, negative = inhibition, actives largely listed as inhibitors; note: % is set by controls: 0 for no effect and ±100 for the full control effect
#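 Human Pol beta at 10 nM; strand-displacement substrate 50 nM final. Compound exposure 15 min at room temperature before start, reaction 10 min at room temperature.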
# Pol eta inh = inhibitors of human DNA polymerase eta; Q9Y253; recombinant Pol eta, fluorescent DNA replication assay; Potency, µM (titrated, usually from 114 µM), without a hit: at the highest dose activity change, negative = inhibition, usual class: inhibitors; 390,000 tested, 1.2% active; AID 588591; note: % is set by controls: 0 for no effect and ±100 for the full control effect
#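 Fluorescent replication assay: 50 nM final substrate added after a 15 min room-temperature compound preincubation with 10 nM enzyme. Signal taken at 0 min and again at 10 min.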
# * = called active by the depositor; ? = inconclusive; . = no result shown; ! = not confirmed by another sample; [ ] = remark or other dose. An excerpt weighted towards active compounds, which were near 2.4% of everything screened. Calls come from the whole dose curve; as a rule, active = well fitted curve in the direction sought with a large enough effect; inconclusive = small, poorly fitted or top-dose-only effect, or another doubt; inactive = no such curve, though single readings can be large; an effect the other way counts as inactive or inconclusive. Potency is the fitted concentration of half-maximal effect.
SMILES,APE1 inh,POLI inh,POLK inh,GLS inhibitor,POLB inh,Pol eta inh
O=C1c2cc(CO)cc(O)c2C(=O)c2c(O[C@@H]3OC(CO)[C@@H](O)[C@@H](O)[C@@H]3O)cccc21 (stereo partly specified),.,-16.7%,-6.2%,-9.6%,.,3.9%
Cc1cc2nc(-c3ccc(SCC(=O)N4CCOCC4)nc3)[nH]c2cc1C,0.8%,?,-18.5%,1.4%,?,-6.5%
COc1ccc(NC(=O)CN(C)C(=O)c2cccc(Oc3ccccc3)c2)cc1,-8.8%,-0.6%,-13.0%,-2.7%,.,-2.3%
CC1=C(c2ccc(F)cc2)S(=O)(=O)N=C1N1CCC(C(=O)NCCc2ccco2)CC1,.,-26.4%,-17.9%,3.8%,25.1µM*,.
COc1ccc(OC)c(NC(=O)c2c(NCc3ccc(C)o3)sc3c2CCCCC3)c1,.,28.2µM*,-0.2%[60.1 µM],-24.6%,-5.0%,-20.8%
CCCCS(=O)(=O)N1CCCC(C(=O)Nc2ccc3c(c2)CCC3)C1 (stereo unspecified),-13.6%,34.2%,0.3%,-0.2%,8.7%,-8.2%
CC(=O)Nc1cccc(C(=O)/C=C/c2ccc(/C=C/C(=O)c3cccc(NC(C)=O)c3)cc2)c1,2.1%,.,.,.,-24.1%,.
CN(/N=C/c1ccc(N(C)C)cc1)C1=NS(=O)(=O)c2ccccc21,23.8µM*,54.1%,-12.3%,6.5%,28.0%,3.3%
O=C(CSc1nnc(Cc2csc(Nc3cccc(Cl)c3)n2)o1)N1CCc2ccccc21,-8.1%,79.4µM*,-27.9%,-4.6%,1.0%,?
Cc1c(C(=O)OCC(=O)Nc2ccc(C(=O)N(C)C)cc2)oc2ccccc12,1.9%,28.9%,1.9%,0.8%,33.8%,-19.2%
CCN(Cc1cccc(S(=O)(=O)O)c1)c1ccc(C(=C2C=CC(=[N+](CC)Cc3cccc(S(=O)(=O)O)c3)C=C2)c2ccc(O)cc2S(=O)(=O)O)cc1,.,2.24µM*,2.82µM*,.,.,.
Cc1c(NC(=O)c2ccc3nsnc3c2)cccc1[N+](=O)[O-],4.2%,25.1µM*,?,4.0%,15.4%,2.3%
O=C1NC(=O)C(c2ccccc2[N+](=O)[O-])=C1Nc1ccc(O)c(Cl)c1,?,28.2µM*!,11.2µM*!,69.0%,11.2µM*,?
CC(NS(=O)(=O)c1ccccc1)C(c1cccs1)N1CCN(c2ccccc2)CC1 (stereo unspecified),5.1%,6.3%,-19.8%,21.1%,-13.2%,-12.9%
CC1=NN(c2ccc(Cl)c(C(=O)O)c2)C(=O)C1,?,1.12µM*,-41.8%,12.6µM*,?,22.4µM*
CSc1cccc(NC(=O)CN(c2ccccc2)S(=O)(=O)N(C)C)c1,-6.2%,?,-16.8%,6.4%,10µM*,?
Cc1ccc(CNC(=O)c2nnn(CC(=O)Nc3cc(C)ccc3C)c2N)cc1,.,-5.8%,-20.7%,-10.7%,7.94µM*,-11.8%
O=C(NC(=S)Nc1c(Cl)ccc2nsnc12)c1ccco1,-0.7%,25.1µM*,-24.4%,22.2%,10.1%,-4.5%
NN1C(=O)/C(=C2/Sc3ccccc3N2CCCS(=O)(=O)O)SC1=S,-31.8%,?,-34.8%,8.9%,22.4µM*,50.1µM*
CCCCCC/C(C)=C1/SC(=S)NC1=O,-1.9%,?,-6.8%,20.7%,5.6%,-17.6%
Cc1ccc(-c2cn(-c3cccc(Cl)c3)c(S(=O)(=O)CC(=O)Nc3cccc(C)c3)n2)cc1,.,70.8µM*,-5.4%,-4.0%,12.5%,-2.1%
CC(=O)Nc1ccc(S(=O)(=O)Nc2ccc(C)c([N+](=O)[O-])c2)cc1,-5.4%,7.3%,-5.2%,-1.5%,-9.6%,-19.6%
COC(=O)c1[nH]c2ccc(Cl)cc2c1NC(=O)c1ccccc1[N+](=O)[O-],-2.1%,13.9%,-29.4%,2.9%,10.9%[57.1 µM],-11.2%
COC(=O)C1=C(C)N(C2CCCCC2)C(=O)C1,?,2.9%,-19.4%,16.2%,-0.6%,-5.5%
COc1cc(C(=O)N/N=C/c2cc([N+](=O)[O-])cs2)cc(OC)c1OC,7.0%,-1.5%,-1.0%,7.1%,-0.1%,-13.1%
SMILES,APE1 inh,POLI inh,POLK inh,GLS inhibitor,POLB inh,Pol eta inh
Cc1ccc(-c2nc(NC(=O)CSc3cc(C)c4ccccc4n3)ns2)cc1,?,-9.5%,-22.5%,-9.9%,8.91µM*,?
O=S(=O)(Nc1nccs1)c1cc(Cl)ccc1Cl,-3.4%,?,-0.4%,13.1%,-1.7%,25.1µM*
O=C(c1ccco1)N1CCN(Cc2ccc(Br)cc2)CC1,-8.3%,37.7%,6.2%,-2.6%,19.4%,-12.3%
Cc1ccccc1NCC(=O)N=Nc1c(O)[nH]c2ccc([N+](=O)[O-])cc12,0.7%,43.8%,-28.6%,3.1%,9.2%,-9.0%
COc1ccccc1/C=C/C=N/n1c(-c2n[nH]c3c2CCC3)n[nH]c1=S,3.0%,26.3%,-26.6%,?,7.94µM*,?
Cc1ccsc1/C=N/n1c(-c2cc(-c3ccccc3)n[nH]2)n[nH]c1=S,1.4%,?,?,-22.7%,11.2µM*,?
Cc1cccc(C)c1NC(=O)/C(C#N)=C/c1ccc(-c2ccc(C(=O)O)cc2)o1,-0.6%,-8.5%,?,-3.7%,?,50.1µM*
CCc1ccccc1S(=O)(=O)Cc1ccc(C(=O)NCc2ccc(Cl)cc2)o1,.,-12.9%,-14.2%,-4.3%,?,-15.5%
Cc1cc2nc(C3CCN(C(=S)NCCCOC(C)C)CC3)[nH]c2cc1C,0.7%,32.0%,2.0%,4.4%,13.0%,-10.7%
O=C(COc1c(Cl)cccc1Cl)NN1C(=O)CSC1=S,-6.4%,17.8µM*,-2.4%,-26.0%,-18.9%,-5.1%
Cc1ccc(-n2c(-c3ccc(Br)cc3)c[n+]3c2CCc2ccc4cccnc4c2-3)cc1,-8.4%,-2.6%[58.9 µM],-0.5%,-2.8%,50.1µM*,-8.9%
Cc1cccc(C)c1N1C(=O)[C@@H]2C(c3ccccc3Cl)=NO[C@@H]2C1=O,-5.7%,19.6%,-17.5%,4.0%,18.2%,-3.8%
Cc1ccc(NC(=O)NCc2cccn2C)cc1C,8.1%,-8.4%,-6.3%,7.08µM*,40.6%,-6.8%
CC(C)CCNC(=O)C1CCN(S(=O)(=O)c2ccc3c(c2)CC(C)N3C(=O)C2CCC2)CC1 (stereo unspecified),-7.6%,-1.7%,2.7%,18.1%,56.2µM*,-10.0%
O=Cc1ccc(-c2ccccc2C(=O)O)o1,1.0%,83.2%,-11.6%,0.9%,?,4.1%
Cc1nn(-c2ccccc2)c(C)c1C=O,-1.2%,14.6%,5.6%,-0.5%,-29.4%,-4.4%
CC(Sc1oc(-c2cccs2)nc1S(=O)(=O)c1ccccc1)c1ccccc1 (stereo unspecified),.,8.3%,4.6%,11.3%,6.5%,?
Cc1cccc(N=C2NC(=O)/C(=C/c3cccn3C)S2)c1,13.2%,-15.5%,-4.9%,15.0%,22.1%,2.5%
Cc1cc(C(=O)COC(=O)Cc2ccc(Cl)cc2)c(C)n1C,25.9%,35.5µM*,?,11.9%,.,?
N#C/C(=C/c1cn(-c2ccccc2)nc1-c1cccc(S(=O)(=O)N2CCCC2)c1)C(=O)NCc1ccco1,-6.0%,20µM*,?,-13.9%,50.1µM*,28.2µM*

# High-throughput results deposited in PubChem by National Center for Advancing Translational Sciences (NCATS).
